Experimental data published in PubChem BioAssay (NCI).
About 83,000 compounds went through this panel and 20% of them were active in at least one assay; those are over-represented in the sample as a whole.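 Method: cells in 96-well plates; compound added at one concentration; 48 h incubation; percent growth measured; values under 10 scored active.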 Unmarked numbers belong to inactive results. The source made the active and inactive calls.

These compounds were tested on SK-OV-3 ovarian (assay: NCI-60 one-dose screen, 48 h (100 = growth as untreated, 0 = no growth, -100 = all killed)). Conditions: 10 µM unless noted.
Protocol: Growth inhibition of the SK-OV-3 human tumor cell line is measured as a screen for anti-cancer activity. Cells are grown in 96 well plates and exposed to the test compound for 48 hours. Compounds are tested at a single concentration, which is 10^-5 M for most compounds. The reported endpoint is percent growth (GI% or GIPRCNT), where numbers from 0 - 100% represent growth inhibition, and numbers from -100% - 0 represent cell death. For example, a value of 40 represents 60% growth inhibition. A value of 0 means no net growth occurred over the course of the experiment. A value of -40 indicates 40% of cells at the beginning of the experiment died by the end of the experiment. A value of -100 means all cells are dead at the end of the experiment.
NCI-60 Human Tumor Cell Lines Screen was performed using the standard one-dose NCI protocol, which is described in more detail at https://dtp.cancer.gov/discovery_development/nci-60/default.htm.
Compounds with GIPRCNT values below 10 were considered active. Activity score was based on GIPRCNT using the following formula: […]
Score is 0 for GIPRCNT values of 100 or above, 50 for GIPRCNT values of 0, and 100 for GIPRCNT values of -100.

Compound	growth
CC1CCN(CC(=O)Nn2c(COc3ccccc3)nc3ccccc3c2=O)CC1	77%
CN1CCN(c2ccc(Nc3nc(NCCCNS(=O)(=O)c4cccc(F)c4)c4sccc4n3)cc2)CC1	115%
CSc1ccc(C(=NNS(=O)(=O)c2ccc(C)cc2)c2ccc(Cl)cc2)cc1	111%
Cn1cc(-c2nnc(N)nc2-c2c[nH]c3ccc(F)cc23)c2cc(Br)ccc21	33.7%
Cc1ccc(C(=O)Nc2ccc(CNCCN3CCOCC3)c(C(F)(F)F)c2)cc1C#Cc1cnc2cccnn12	57.7%
Oc1ccc(-c2nc3ccc(/C(=N\N=C\c4ccc(Cl)cc4)c4ccccc4)cc3[nH]2)cc1	106%
COc1ccccc1/C=C1\Oc2ccc(O)c(O)c2C1=O	105%
O=C(/C=C/Nc1ccc(S(=O)(=O)Nc2ncccn2)cc1)c1ccc(N=Cc2c(O)[nH]c3ccccc23)cc1	109%
C/C(=C(\c1ccc(O)cc1)c1ccc(OCCN2CCCCCC2)cc1)c1ccc(Cl)cc1	-85.5% (active)
C#Cc1nc(/C=C/C(=O)NO)cs1	95.6%
COC(=O)N1CCN(CCNCc2ccc(NC(=O)c3ccc(C)c(C#Cc4cnc5cccnn45)c3)cc2C(F)(F)F)CC1	83.1%
O=C(CCCCCCNC(=O)C(O)(O)C(F)(F)F)Nc1ncc(-c2ccccc2)s1	-23.8% (active)
CN1CCN(Cc2ccc(NC(=O)c3cncc(C#Cc4cnc5ccc(OC6CCOCC6)nn45)c3)cc2C(F)(F)F)CC1	-73.7% (active)
COc1cc(C(=O)c2cc(C(C)=O)c3ccc(C)cn23)cc(OC)c1OC	77.4%
O=S(=O)(NCCCNc1nccc(-c2[nH]c(-c3ccccc3)nc2-c2ccc(F)c(O)c2)n1)c1cccc(F)c1	113%
COc1cc2cc(Oc3ccc(NC(=O)Nc4ccc(F)c(C(F)(F)F)c4)cc3)c(C)nc2cc1OCCN(C)C	116%
CC1=C(SCC(=O)OCCCCCC(C)C)C(=O)c2ccccc2C1=O	104%
C#CCOc1cccc(/C(N)=N/C(N)=N/c2nc3ccccc3s2)c1	133%
COC(=O)c1ccc(NC2=C(Cl)C(=O)c3nc(C)ccc3C2=O)cc1	125%
Oc1[nH]c2ccc(Cl)cc2c1N=Nc1nc(N=Nc2c(O)[nH]c3ccc(Cl)cc23)nc(N2CCCCC2)n1	94.5%

Compound	growth
COC(=O)c1cccc(NC2=CC(=O)C(C)=C(C)C2=O)c1	105%
O=C(N/N=C\c1ccc(F)cc1)c1ccc2nc(-c3ccc(Br)cc3)[nH]c2c1	90.9%
CCN(CC)c1ccc(/C=N/NC(=O)c2ccc(S(N)(=O)=O)cc2)cc1	35.5%
Cc1[nH]c(C(=O)Nc2ccc(S(=O)(=O)N3CCCCC3)cc2OCCOCCOCCOCCOCCOCCOCCOCCOCCOc2cc(S(=O)(=O)N3CCCCC3)ccc2NC(=O)c2[nH]c(C)c3c2CCCCC3=O)c2c1C(=O)CCCC2	-42.5% (active)
C#CCOc1ccccc1/C=N/Nc1nc(-c2ccc(Cl)cc2)cs1	93.9%
CC/C(=C(/c1ccc(Cl)cc1)c1ccc(OCCN)cc1)c1ccccc1	119%
CS(=O)(=O)c1ccc(/C(=N/N=C(N)N)c2ccc(F)cc2)cc1	108%
O=C1/C(=C/c2cc(F)cc(F)c2)Cc2cc3c(cc21)OCO3	35.6%
N#Cc1cnc2ccc(-c3cnc4n[nH]nc4c3)cc2c1N1CCc2cc(F)c(Cl)cc21	-0.177% (active)
COc1cc(NC(=O)Nc2cccc(-c3cc(=O)c4c(OC)c(OC)c(OC)cc4o3)c2)cc(OC)c1OC	111%
CCOc1cccc(/C(N)=N/C(N)=N/c2nc3ccccc3s2)c1	132%
Cc1ccc(OCc2occc2C(=O)N2CCOCC2)cc1	109%
CC1=C(C)C(=O)C(Nc2cccc(C(=O)OC(C)(C)C)c2)=CC1=O	90.5%
CCOC(=O)c1cccc(NC2=C(Cl)C(=O)C(C)=C(C)C2=O)c1	107%
O=C1CSC(c2cn(-c3ccccc3)nc2-c2ccc(Cl)cc2)N1c1ccccc1 (stereo not given)	114%
COc1ccc(-c2c(C(N)=O)c(N)n(Cc3nc4ccccc4[nH]3)c(=O)c2C#N)c(OC)c1	90.9%
CN1CCN(Cc2ccc(NC(=O)c3cncc(C#Cc4cnc(N)nc4)c3)cc2C(F)(F)F)CC1	-21.2% (active)
CC(=O)OC[C@]12CC[C@@H](C(=O)/C=C/c3cccnc3)[C@@H]1[C@H]1CC[C@@H]3[C@@]4(C)CC[C@H](OC(C)=O)C(C)(C)[C@@H]4CC[C@@]3(C)[C@]1(C)CC2	65.8%
C(=N\Nc1nc(N/N=C/c2ccc3c(c2)OCO3)nc(N2CCCCC2)n1)/c1ccc2c(c1)OCO2	140%
O=c1c2ccccc2cc2n1CCN=C2c1ccccc1	103%
